{"source": "PubChem BioAssay AID463213", "about": "(Sanford-Burnham Center for Chemical Genomics, 2010)", "note": "About 4,100 (55%) of roughly 7,400 compounds were called active. So high a share suggests a set chosen from earlier hits. Not all results are given here. Unmarked numbers belong to inactive results.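 Rule for the calls: active = inhibition of yeast growth at or above a set limit in either of two repeat tests at 20 µM; inactive = the rest.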", "data": [{"experiment": "tim10-1 ts yeast growth inhibition, retested – single concentration, luminescence, S. cerevisiae, confirmation (AID 463213);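 note: tim10-1 mutant grown at permissive 25 °C to find synthetic lethal compounds; 0% = DMSO yeast wells and 100% = medium wells without yeast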", "conditions": "S. cerevisiae tim10-1 ts strain growth, BacTiter-Glo, 24 h; at 20 µM; hits give high values", "values": [{"smiles": "COc1ccc(N2CCN(C(=O)CCSCc3ccccc3F)CC2)cc1", "inhibition": "16.8%"}, {"smiles": "COc1ccc2nc(N3CCN(C(=O)c4ccc([N+](=O)[O-])o4)CC3)sc2c1", "inhibition": "-0.8%"}, {"smiles": "CC(C)(CCl)C(=O)Nc1ccc(Sc2ccc(F)cc2)cc1", "inhibition": "51.8% (active)"}, {"smiles": "Cc1ccc(Oc2cnn(-c3ccccc3)c(=O)c2Br)cc1", "inhibition": "41.2% (active)"}, {"smiles": "O=C(CSC(=S)N1CCOCC1)c1cc(Br)cc(Br)c1O", "inhibition": "46% (active)"}, {"smiles": "CC(c1ccco1)N(C(=O)Nc1ccccc1)C1CCCCC1", "note": "(centres undefined)", "inhibition": "19.4%"}, {"smiles": "Cc1nc2ccccc2cc1OCc1ccc(F)cc1", "inhibition": "9.05%"}, {"smiles": "Cc1nc(-c2ccccc2)cn2c1nc1ccccc12", "inhibition": "36% (active)"}, {"smiles": "COc1ccc(NC(=S)N2N=CCC2c2ccccc2)cc1", "note": "(centres undefined)", "inhibition": "16.2%"}, {"smiles": "CCOC(=O)c1c(N)nn(C(=O)c2ccccc2)c1-c1ccccc1", "inhibition": "16.3%"}, {"smiles": "CSc1ccc(S(=O)(=O)NC2CCCCC2)cc1", "inhibition": "22.4%"}, {"smiles": "Cc1cccc(N=Nc2c(O)[nH]c3ccc(F)cc23)c1", "inhibition": "51.5% (active)"}, {"smiles": "O=C(CCc1ccccc1)Nc1ncc([N+](=O)[O-])s1", "inhibition": "25%"}, {"smiles": "CCOc1cccc(-c2nn3c(-c4ccccn4)nnc3s2)c1", "inhibition": "39% (active)"}, {"smiles": "CCOC(=O)c1ccc(N2C(=O)CC(N3CCC(C(=O)OCC)CC3)C2=O)cc1", "note": "(centres undefined)", "inhibition": "47.8% (active)"}, {"smiles": "COc1ccc(N2C(=O)CC(Sc3n[nH]c(-c4ccc(C)cc4)n3)C2=O)cc1", "note": "(centres undefined)", "inhibition": "24.7%"}, {"smiles": "Cc1ccoc1C(=O)Nc1cccc(Oc2ccccc2)c1", "inhibition": "43.2% (active)"}, {"smiles": "C=CS(=O)c1sc(Cl)c(N2CCOCC2)c1[N+](=O)[O-]", "note": "(centres undefined)", "inhibition": "83.8% (active)"}, {"smiles": "COc1ccccc1CSc1ncc(-c2ccc([N+](=O)[O-])cc2)[nH]1", "inhibition": "27.1%"}, {"smiles": "CC(C)Cn1c(N)c(C(=O)NCc2cccs2)c2nc3ccccc3nc21", "inhibition": "22.4%"}, {"smiles": "CN(C)CCN(C(=O)C1=COCCO1)c1nc2ccc(Cl)cc2s1", "inhibition": "69% (active)"}, {"smiles": "Cc1ccc(C(=O)COc2cccc(NC(=O)c3ccco3)c2)cc1", "inhibition": "5.8%"}, {"smiles": "O=C(Oc1c(-c2ccco2)oc2ccccc2c1=O)c1cccnc1", "inhibition": "42.6% (active)"}, {"smiles": "COc1ccc(/C=C(\\C#N)C(=O)ONC2=NCCCCC2)cc1", "inhibition": "66.8% (active)"}, {"smiles": "O=C1c2ccccc2C(=O)c2c1cccc2N1CCN(Cc2ccccc2)CC1", "inhibition": "32% (active)"}, {"smiles": "Clc1ccc(Nc2ccc3ccccc3n2)cc1", "inhibition": "50.6% (active)"}, {"smiles": "CCc1ccc(-c2cc(C(=O)NCc3ccco3)c3ccccc3n2)s1", "inhibition": "32.3% (active)"}, {"smiles": "O=C(C(=O)N1CCc2ccccc2C1)c1c[nH]c2ccccc12", "inhibition": "12.1%"}, {"smiles": "CCc1cc(C(N)=O)c(NC(=O)c2ccc(OC)cc2)s1", "inhibition": "58.2% (active)"}, {"smiles": "CCCc1cc(-c2nc(-c3ccc(C)cc3)cs2)ccn1", "inhibition": "34.8% (active)"}, {"smiles": "C=CCNc1nc(Nc2ccc(Cl)cc2)nc(OC)n1", "inhibition": "2.4%"}, {"smiles": "O=C(c1ccc2nc(N3CCOCC3)sc2c1)N1CCN(c2ccc(Cl)cc2)CC1", "inhibition": "41.5% (active)"}, {"smiles": "O=C(Nc1ccccc1Cl)/C(Cl)=C(\\Cl)S(=O)c1ccccc1", "note": "(centres undefined)", "inhibition": "55% (active)"}, {"smiles": "CN=c1scc(-c2cc(OC)ccc2OC)n1/N=C/c1c(C)[nH]c2ccccc12", "inhibition": "19.1%"}, {"smiles": "Cc1cc(Nc2ccccc2)n(C(=O)c2ccc(N)cc2)n1", "inhibition": "39.9% (active)"}, {"smiles": "CCC(=O)Nc1nc2ccccc2n1Cc1ccccc1C", "inhibition": "18%"}, {"smiles": "N#C/C(=C\\c1cccnc1)C(=O)Nc1ccc(SC(F)F)cc1", "inhibition": "17.2%"}, {"smiles": "CC(=O)Oc1ccc2c(c1)C(=O)c1ccccc1C2=O", "inhibition": "31.1% (active)"}, {"smiles": "O=S(=O)(Nc1ccc(O)c2ccccc12)c1ccc(OC(F)(F)F)cc1", "inhibition": "32.2% (active)"}, {"smiles": "CC(C)(C)NC(=O)NC(=O)COC(=O)CCC1CCCCC1", "inhibition": "37.9% (active)"}, {"smiles": "Cc1ccc(S(=O)(=O)NC(C(=O)N2CCOCCOCCOCCOCC2)c2ccccc2)cc1", "note": "(centres undefined)", "inhibition": "0.85%"}, {"smiles": "Cn1c(CCCOc2ccc(Cl)cc2Cl)n[nH]c1=S", "inhibition": "17.5%"}, {"smiles": "Clc1ccc(Nc2nc(-c3cccs3)cs2)nc1", "inhibition": "15%"}, {"smiles": "Cc1cc(C)n(-c2nc(SCC(=O)N3CCCC3)c3c4c(sc3n2)CCCC4)n1", "inhibition": "40.1% (active)"}, {"smiles": "O=[N+]([O-])c1ccc(N2CCN(c3ccc(O)cc3)CC2)c(Cl)c1", "inhibition": "30.2%"}, {"smiles": "O=C(Nc1cccc(F)c1)NC1CCCCCCC1", "inhibition": "20.1%"}, {"smiles": "CC(NC(=S)Nc1ccccc1)C1COc2ccccc2O1", "note": "(centres undefined)", "inhibition": "37.4% (active)"}, {"smiles": "Fc1ccccc1/C=C1\\CCCC2=C1Nc1ncnn1C2c1ccccc1F", "note": "(centres undefined)", "inhibition": "30.5% (active)"}, {"smiles": "CCOC(=O)C/C(C)=N\\Nc1ccc([N+](=O)[O-])cc1[N+](=O)[O-]", "inhibition": "9.35%"}, {"smiles": "O=C(c1cccs1)N(C(=O)c1cccs1)c1ccccn1", "inhibition": "20.9%"}, {"smiles": "CCCCC(=O)Nc1nc(C)c(-c2csc(Nc3ccc(Cl)cc3)n2)s1", "inhibition": "31% (active)"}, {"smiles": "CN1c2ccccc2-c2nc3ccccc3n2C1c1ccco1", "note": "(centres undefined)", "inhibition": "19.8%"}, {"smiles": "O=C(Nc1cccc(Cl)c1)c1cncn1-c1ccc(F)cc1", "inhibition": "33% (active)"}, {"smiles": "CCc1nc(C)cn1S(=O)(=O)c1cc([N+](=O)[O-])ccc1Cl", "inhibition": "47.8% (active)"}, {"smiles": "Cc1cccc(NC(=S)NCc2ccc3[nH]c4c(c3c2)CCCC4)c1", "inhibition": "35.3% (active)"}, {"smiles": "Cc1ccc(NC(=O)CCOc2ccccc2)cc1S(=O)(=O)Nc1ccccc1Cl", "inhibition": "29.1%"}, {"smiles": "Cc1cccc(NC(=S)N2CCC(c3nc4ccccc4s3)CC2)c1", "inhibition": "30.5%"}, {"smiles": "NS(=O)(=O)c1ccc(NC(=S)Nc2ccc(Br)c(Cl)c2)cc1", "inhibition": "41.2% (active)"}, {"smiles": "CC1CCCC(C)N1C(=O)CN1CCN(c2nc(-c3ccc(F)cc3)cs2)CC1", "note": "(centres undefined)", "inhibition": "37.2% (active)"}, {"smiles": "O=C1OC(/C=C/c2ccccc2)=NC/1=C/c1ccco1", "inhibition": "3%"}, {"smiles": "Nc1cc(OC(=O)c2ccccc2Br)nn1S(=O)(=O)c1ccccc1", "inhibition": "33.8% (active)"}, {"smiles": "COc1ccc(Oc2cn[nH]c2-c2ccc(OC)cc2O)cc1", "inhibition": "39.3% (active)"}, {"smiles": "O=[N+]([O-])c1ccc2c(c1)Nc1nc3ccccc3nc1N2", "inhibition": "70.2% (active)"}, {"smiles": "COc1ccc(C(=O)Nc2ccccc2C(=O)N/N=C/c2ccccc2OC)cc1", "inhibition": "56.6% (active)"}, {"smiles": "O=c1oc(-c2ccco2)nc2sc3c(c12)CCCCC3", "inhibition": "3.45%"}, {"smiles": "O=C(CCc1ccc(S(=O)(=O)N2CCOCC2)cc1)Nc1ccc2ccccc2c1", "inhibition": "28.1%"}, {"smiles": "COc1ccc2c(c1)C(NS(=O)(=O)OCC(Cl)(Cl)Cl)CCC2", "note": "(centres undefined)", "inhibition": "27.9% (active)"}, {"smiles": "Cc1[nH]c2ccccc2c1C(=O)COC(=O)c1c(-c2ccccc2)noc1C", "inhibition": "45.4% (active)"}, {"smiles": "COc1ccc(C(C[N+](=O)[O-])n2nc(C)cc2C)cc1", "note": "(centres undefined)", "inhibition": "38.1% (active)"}]}]}
